Source: the antibiotic and cytotoxicity screens of Wong et al. (2023)
Among all 39,000 compounds or so, about 3,300 (8.5%) were called active. This is one part of a sample in which actives are shown more often than they occur.

What follows are molecules tested on HepG2 (assay: cytotoxicity call (relative viability < 0.9)). Conditions: 10 µM.

| SMILES | cytotoxicity call |
| --- | --- |
| C[C@@H]1CN([C@@H](C)CO)C(=O)Cc2cc(NC(=O)c3ccncc3)ccc2O[C@@H]1CN(C)Cc1ccc2c(c1)OCO2 | inactive |
| Cc1ccc(S(=O)(=O)N(C)C[C@@H]2OCCCC[C@@H](C)Oc3ccc(NS(=O)(=O)c4ccc(Cl)cc4)cc3C(=O)N([C@H](C)CO)C[C@H]2C)cc1 | inactive |
| Cc1ccc(NC(=O)N(C)C[C@@H]2OCCCC[C@H](C)Oc3ccc(NC(=O)C4CCCCC4)cc3C(=O)N([C@H](C)CO)C[C@@H]2C)cc1 | inactive |
| C[C@@H]1CN([C@@H](C)CO)C(=O)Cc2cc(NC(=O)Nc3cccc4ccccc34)ccc2O[C@@H]1CN(C)C(=O)NC1CCCCC1 | active |
| Cc1ccc(S(=O)(=O)N(C)C[C@H]2OCCCC[C@H](C)Oc3ccc(NC(=O)C4CCCCC4)cc3C(=O)N([C@@H](C)CO)C[C@H]2C)cc1 | inactive |
| C[C@@H]1CCCCO[C@H](CN(C)C(=O)C2CCCCC2)[C@H](C)CN([C@H](C)CO)C(=O)c2cc(NC(=O)NC3CCCCC3)ccc2O1 | inactive |
| COc1ccc(S(=O)(=O)N(C)C[C@H]2Oc3ccc(NC(=O)C4CC4)cc3CC(=O)N([C@@H](C)CO)C[C@@H]2C)cc1 | inactive |
| Cc1noc(C)c1S(=O)(=O)Nc1ccc2c(c1)CC(=O)N([C@H](C)CO)C[C@H](C)[C@H](CN(C)S(=O)(=O)c1cn(C)cn1)O2 | inactive |
| C[C@@H]1CN([C@@H](C)CO)C(=O)c2cc(NC(=O)Nc3ccc(C(F)(F)F)cc3)ccc2O[C@H]1CN(C)Cc1ccc2c(c1)OCO2 | active |
| CN1C(=O)c2cc(NC(=O)c3cscn3)ccc2OC[C@H]2O[C@H](CC(=O)N3CCOCC3)CC[C@@H]21 | inactive |
| O=C(O)c1cc(O)c(O)c(O)c1 | inactive |
| O=C(O)c1cc2n(n1)CCC2 | inactive |
| CNCCCN1c2ccccc2CCc2ccccc21.Cl | active |
| Cc1cc(=O)n2ncnc2[nH]1 | inactive |
| COc1ccc([C@@H]([C@H](Cc2ccccc2)OC(C)=O)N2C[C@@H](NC(=O)C(Cl)(Cl)Cl)[C@@H]3[C@H]([C@@H]2Cc2ccccc2)N(C)O[C@H]3c2ccccc2)cc1 | inactive |
| CC(C)CC#Cc1ccc2c(c1)O[C@H](CN(C)CC1CCOCC1)[C@@H](C)CN([C@H](C)CO)S2(=O)=O | inactive |
| C[C@@H]1CN([C@@H](C)CO)C(=O)c2cc(C#Cc3ccccc3F)cnc2O[C@H]1CN(C)S(=O)(=O)c1ccccc1F | active |
| COC(=O)C1=C(C)NC(C)=C(C(=O)OCC(C)C)[C@@H]1c1ccccc1[N+](=O)[O-] | inactive |
| C[C@H]1CN([C@@H](C)CO)C(=O)c2cc(NS(=O)(=O)c3cn(C)cn3)ccc2O[C@@H]1CN(C)S(C)(=O)=O | inactive |
| O=C1N[C@@H](Cc2ccccc2)C(=O)N2[C@@H]1C[C@@H](C(=O)NCc1ccc(F)cc1)[C@H]2c1cccc(OCCO)c1 | inactive |
| CCCSc1ccc2nc(NC(=O)OC)[nH]c2c1 | active |
| C[C@H]1CN([C@@H](C)CO)C(=O)c2cc(NC(=O)Nc3cccc4ccccc34)ccc2O[C@H]1CN(C)Cc1ccc(C(=O)Nc2ccccc2N)cc1 | inactive |

| SMILES | cytotoxicity call |
| --- | --- |
| O=c1/c(=C\c2ccc(F)cc2)sc2n1CCN=2 | inactive |
| C[C@@H]1CN([C@H](C)CO)C(=O)c2cccc(NC(=O)Nc3ccc(C(F)(F)F)cc3)c2O[C@@H]1CN(C)C(=O)Nc1ccccc1 | active |
| COC(=O)c1cn(C)cn1 | inactive |
| Cc1ccc(S[C@]2(C(=O)NC(C)C)CC(=O)N(Cc3ccccc3C(F)(F)F)[C@@H]2c2ccc(CO)cc2I)cc1 | inactive |
| C[C@@H]1CN([C@@H](C)CO)C(=O)c2cccc(NS(=O)(=O)c3ccccc3)c2O[C@@H]1CN(C)Cc1ccncc1 | inactive |
| COc1ccccc1S(=O)(=O)N1C[C@@H](O)COC[C@@H]2O[C@H](CC(=O)O)CC[C@H]21 | inactive |
| COC(=O)[C@@H](Cc1ccc(-n2cc(COc3ccccc3/C=C(C)/C=C/C(=O)NO)nn2)cc1)N1CC2=CCCC=C[C@@H]2[C@H]1[C@H](O)Cc1ccccc1 | active |
| C[C@@H]1CCCCO[C@@H](CN(C)Cc2ccccc2)[C@@H](C)CN([C@H](C)CO)C(=O)c2cc(NC(=O)Nc3ccccc3)ccc2O1 | inactive |
| COc1ccc(C#Cc2ccc3c(c2)O[C@@H](CN(C)C(=O)CN2CCOCC2)[C@H](C)CN([C@H](C)CO)S3(=O)=O)cc1 | inactive |
| COc1ccc(CN(C)C[C@@H]2Oc3c(NC(=O)Nc4cccc5ccccc45)cccc3C(=O)N([C@H](C)CO)C[C@@H]2C)cc1 | inactive |
| O=C(C[C@@H]1CC[C@@H]2[C@H](COC[C@@H](O)CN2S(=O)(=O)c2ccccc2F)O1)N1CCC(Cc2ccccc2)CC1 | inactive |
| CNC[C@H]1Oc2c(NS(=O)(=O)c3cn(C)cn3)cccc2C(=O)N([C@@H](C)CO)C[C@@H]1C | inactive |
| C[C@H]1CN([C@@H](C)CO)C(=O)c2cc(NC(=O)Nc3ccccc3)ccc2O[C@@H]1CN(C)Cc1ccc(Cl)c(Cl)c1 | inactive |
| C[C@@H]1CN([C@H](C)CO)C(=O)c2cccc(NS(=O)(=O)c3cccs3)c2O[C@@H]1CN(C)Cc1ccc(Cl)c(Cl)c1 | inactive |
| COc1ccc(CN(C)C[C@@H]2OCCCC[C@H](C)Oc3ccc(NC(=O)C4CCCCC4)cc3C(=O)N([C@@H](C)CO)C[C@H]2C)cc1 | active |
| CNC(=O)Nc1ccc(S(N)(=O)=O)cc1 | inactive |
| C[C@H]1CN([C@@H](C)CO)C(=O)Cc2cc(NS(C)(=O)=O)ccc2O[C@@H]1CN(C)S(=O)(=O)c1ccccc1 | inactive |
| C[C@@H]1CN([C@H](C)CO)C(=O)Cc2cc(NC(=O)Nc3ccc(F)cc3)ccc2O[C@H]1CN(C)Cc1ccc(-c2ccccc2)cc1 | active |
| C[C@@H]1CCCCO[C@@H](CN(C)C(=O)Nc2ccc(F)cc2)[C@@H](C)CN([C@H](C)CO)C(=O)c2cc(NC(=O)Cc3ccccc3)ccc2O1 | inactive |
| COc1ccc(CN(C)C[C@H]2Oc3c(NC(=O)Nc4ccc(C(F)(F)F)cc4)cccc3C(=O)N([C@H](C)CO)C[C@@H]2C)cc1 | inactive |
| Cc1ccccc1S(=O)(=O)N1C[C@H](O)COC[C@H]2O[C@H](CC(=O)N3CCC(Cc4ccccc4)CC3)CC[C@@H]21 | active |
| C[C@@H]1CCCCO[C@@H](CN(C)C(=O)Nc2cccc3ccccc23)[C@H](C)CN([C@@H](C)CO)C(=O)c2cc(NC(=O)Nc3cccc4ccccc34)ccc2O1 | active |
